Measured values: article PMC4336329 (PLoS ONE, 2015)
Among all 310,000 compounds or so, about 14,000 (4.5%) showed an effect of 50% or more. The effect is printed as a negative number. Many of the other results were omitted from the sample, so strong results are more common in it than they were.

Target: human ether-à-go-go-related gene (hERG) potassium channel (human, UniProt Q12809)
Test: primary screen, population patch clamp on CHO cells stably expressing hERG; higher = less effect of the substance
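Further: peak tail current of the secondary pulse compared with the same well before compound.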

Sequence of human ether-à-go-go-related gene (hERG) potassium channel (Q12809 whole entry, looked up): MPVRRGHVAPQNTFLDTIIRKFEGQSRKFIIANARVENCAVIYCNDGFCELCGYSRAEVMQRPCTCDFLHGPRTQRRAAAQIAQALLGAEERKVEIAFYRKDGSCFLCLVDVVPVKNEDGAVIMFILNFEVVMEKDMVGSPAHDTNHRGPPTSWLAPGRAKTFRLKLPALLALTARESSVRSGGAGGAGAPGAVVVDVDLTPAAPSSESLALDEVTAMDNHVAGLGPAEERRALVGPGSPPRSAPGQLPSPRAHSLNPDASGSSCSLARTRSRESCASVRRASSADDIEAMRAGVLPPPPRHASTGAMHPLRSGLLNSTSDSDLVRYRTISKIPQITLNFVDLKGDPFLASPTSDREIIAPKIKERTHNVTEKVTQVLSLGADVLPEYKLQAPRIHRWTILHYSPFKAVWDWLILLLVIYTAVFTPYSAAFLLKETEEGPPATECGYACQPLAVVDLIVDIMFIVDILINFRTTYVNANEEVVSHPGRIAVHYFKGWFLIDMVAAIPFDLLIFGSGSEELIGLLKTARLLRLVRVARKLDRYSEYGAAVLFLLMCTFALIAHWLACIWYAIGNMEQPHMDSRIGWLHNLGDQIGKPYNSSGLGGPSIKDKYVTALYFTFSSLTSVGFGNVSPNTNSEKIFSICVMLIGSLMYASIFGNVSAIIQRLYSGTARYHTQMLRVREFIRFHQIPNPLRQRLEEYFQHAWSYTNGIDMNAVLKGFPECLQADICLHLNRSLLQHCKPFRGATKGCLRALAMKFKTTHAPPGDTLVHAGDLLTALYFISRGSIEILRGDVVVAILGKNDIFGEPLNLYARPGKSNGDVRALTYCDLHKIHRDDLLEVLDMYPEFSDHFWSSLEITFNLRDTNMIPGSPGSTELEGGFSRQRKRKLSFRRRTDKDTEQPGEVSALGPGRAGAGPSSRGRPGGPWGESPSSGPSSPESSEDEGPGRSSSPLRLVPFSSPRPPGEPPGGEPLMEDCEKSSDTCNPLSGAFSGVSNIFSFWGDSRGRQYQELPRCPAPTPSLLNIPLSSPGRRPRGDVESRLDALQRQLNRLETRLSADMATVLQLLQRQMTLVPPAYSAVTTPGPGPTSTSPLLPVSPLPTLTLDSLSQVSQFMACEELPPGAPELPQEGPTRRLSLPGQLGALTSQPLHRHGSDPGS

Structure (SMILES) | hERG current change (%, negative = inhibition) at 10uM [%]
O=C(Nc1cc(Sc2ccccn2)cc([N+](=O)[O-])c1)c1ccc([N+](=O)[O-])cc1 | -6.06
CCOC(=O)c1[nH]cnc1C(=O)O | -2.12
c1ccc(C2c3[nH]c4ccccc4c3CCN2Cc2cccn2-c2cccnc2)nc1 (stereo not shown) | -23.7
Cn1c(CN2CCN(S(C)(=O)=O)CC2)nc2cc([N+](=O)[O-])ccc21 | -0.37
C=Cc1ccc(C(=O)N2CCCC(CCC(=O)N3CCN(c4ccccn4)CC3)C2)cc1 (stereo not shown) | -4.57
COc1ccc(/C=N/N2CCOCC2)cc1Cn1nc(C)c([N+](=O)[O-])c1C | -10.8
CCOc1ccc(-c2c(C(=O)N/N=C/c3sccc3C)nnn2-c2nonc2N)cc1 | 19.7
CC(C)c1ccc(OCC(=O)NC2=NCCS2)cc1 | 1.4
CC(C)c1csc(CN2CCN(CCc3ccccc3)C(CCO)C2)n1 (stereo not shown) | -76
Cc1cc(=O)[nH]c2c(C)cc(S(=O)(=O)N3CCCCC3)cc12 | 4.69
O=C(O)C(=O)O.c1ccc(COc2cccc(CN3CCCCC3)c2)cc1 | -19.2
COC(=O)c1ccc(CN2CCC(CO)(Cc3ccccc3Cl)CC2)cc1 | -64.8
O=C(Nc1ccc(Cl)c(-c2nc3ccccc3[nH]2)c1)c1ccc2c(c1)OCO2 | -15
Cc1ccc(NC(=O)/C(=C/c2cccs2)NC(=O)c2ccco2)c(C)c1 | -9.56
O=C(COC(=O)/C=C/c1ccc(S(=O)(=O)N2CCOCC2)cc1)NCc1ccc(Cl)cc1 | 1.35
COc1ccc(C(=O)c2nccc3ccccc23)cc1 | 0.535
COc1ccc(C(=O)CN2CCN(S(=O)(=O)c3cccc([N+](=O)[O-])c3)CC2)cc1OC | -5.28
Cc1c(C(=O)NNC(=O)c2csc(N3CCOCC3)n2)oc2ccccc12 | -38.7
CCC1(OC(=O)CN)C(=O)OCc2c1cc1n(c2=O)Cc2cc3ccccc3nc2-1.Cl (stereo not shown) | 8.16
Cc1ccc(NC(=O)CCn2cnc3cc(C)c(C)cc32)cc1 | -8.26
O=C(C1CCC1)N1CCN(S(=O)(=O)c2ccc([N+](=O)[O-])cc2)CC1 | -62.6
NC(=O)C1CCN(c2oc(-c3ccccc3)nc2S(=O)(=O)c2ccc(Br)cc2)CC1 | -55.9
CC(=O)Nc1c(C)nn(C(C)=O)c1C | 16.4
Cc1cccc(C(=O)NCCCN(C)CCCNC(=O)c2cccc(C)c2)c1 | -52.2
COC(=O)N/N=C/c1ccc(-c2ccc(C)c(Cl)c2)o1 | -6.4
COc1ccc(CCC(=O)N2CCCc3ccccc32)cc1 | 6.02
COc1ccc(CCNC(=O)c2sc3cc(C)ccc3c2Cl)cc1 | 3.77
CC(=O)N/C(=C\c1ccccc1)C(=O)OCC(=O)N(CC(C)C)c1c(N)n(Cc2ccccc2)c(=O)[nH]c1=O | 6.75

Structure (SMILES) | hERG current change (%, negative = inhibition) at 10uM [%]
CCc1nc(N2CCN(S(=O)(=O)c3ccc(Br)cc3)CC2)c2c(C)c(C)sc2n1 | -32
CCOc1ccc2nc(N3CCCCCC3)sc2c1 | -19.2
O=C(CCC(=O)c1ccc[nH]1)c1ccc(Cl)cc1 | -5.4
O=C(C[n+]1ccn(CCCNP2(=O)C=C(c3ccccc3)OC(c3ccccc3)=C2)c1)c1ccccc1.[Br-] | -22.8
C=CCn1c(SCc2nc3c(c(=O)[nH]c(=O)n3CCCC)n2CCC)nnc1-c1ccccc1 | -60.5
CCSc1nnc(NC(=O)Cc2ccccc2OC)s1 | 13
Cc1ccc(NC(=O)CSc2nc(=O)n(Cc3ccncc3)c3c2CCC3)c(C)c1 | -26.1
CCCN1CCN(CCCNC(=O)c2cc3c(s2)-c2c(C)cccc2OC3)CC1 | -85.2
C=CCN(C(=O)CCC(=O)Nc1cc(C)on1)C(C(=O)NC1CCCC1)c1ccc(C)cc1 (stereo not shown) | 0.416
CC(NC(=O)COC(=O)c1cccs1)c1ccccc1 (stereo not shown) | 23
COc1ccc(N2C(=O)CC(N3CCN(c4ccccc4)CC3)C2=O)cc1 (stereo not shown) | 8.93
CCOC(=O)C1(CCCc2ccccc2)CCN(C(=O)CCn2cnnn2)CC1 | -56.6
COCCN1CCN(C(=O)c2cc(COc3cc(C)ccc3C)on2)CC1 | 1.06
Cc1ccc2c(CC(=O)NCCc3ccc(S(N)(=O)=O)cc3)coc2c1 | -2.43
O=C(NCCN1CCN(c2ccccc2Cl)CC1)Nc1ccccc1 | -34.1
CCCNC(=O)COC(=O)c1ccccc1OCc1ccc(Cl)cc1 | -0.354
O=C(C1CCN(Cc2cn[nH]c2-c2ccc(F)cc2F)CC1)N1CCOCC1 | 8.72
Cc1ccc(C2(C)NC(=O)N(CC(=O)NC(C)c3ccccc3)C2=O)cc1 (stereo not shown) | 11.7
COc1ccc(-c2csc(NC(C)=O)n2)cc1OC | 5.13
CC(=O)C1=C(c2ccccc2)NC(=O)NC1c1ccc(O)c(Cl)c1 (stereo not shown) | 17.6
O=c1cc(CN2CCN(S(=O)(=O)c3ccc4c(c3)OCCO4)CC2)c2ccc(O)cc2o1 | -4.32
CN(C)CCN(C(=O)c1cccs1)c1nc2cc3c(cc2s1)OCCO3.Cl | -23.6
CCC1=NN(C(=O)Cc2ccc(OC)cc2)C(O)(C(F)(F)F)C1 (stereo not shown) | -6.51
Cn1c(=O)cc(OCCCC(=O)N2CCN(c3ccccc3)CC2)c2ccccc21 | -47.3
Cc1nc(N2CCNCC2)c2c3c(sc2n1)CCCC3 | -2.23
Cc1ccc(NC(=O)C2CCN(S(=O)(=O)c3c(C)n[nH]c3C)CC2)nc1 | -23
Cc1cc(C(=O)Nc2ccc3ccccc3c2)oc1C | -68.1
